BCR signal inh – blocks chronic active B-cell receptor signaling; ABC-DLBCL IkBa-CBG/CBR reporter, luminescence ratio, 4 h; hit rate 0.05% among 340,000; AID 493014; Potency, µM (highest dose often 46.1 µM), inactives show at the highest dose activity change, negative = inhibition, actives largely listed as inhibitors; active = well fitted inhibition curve with a large enough effect in the signal ratio, with a control signal flat, not every such curve was filed as active; inconclusive = small, poorly fitted or top-dose-only effect, or effect the other way, or a change in a side signal; the % refers to the signal ratio;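 also: potency is read from the fitted curve at half-maximal effect; plate controls were basal doxycycline-induced cells for no effect and cells given 10 µM MG132 for full effect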
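Cell line TMD8 (human ABC DLBCL), stably expressing tet-inducible CBG68-IkBa fusion and CBR; IMDM/0.5% FBS; cpd up to 46 uM; dox induction, 4 h, 37C/5% CO2; dual luminescence; green/red ratio; MG132 control.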
IL1B secr inh – blocks inflammasome-driven IL-1 beta release. THP-1 LPS/ATP IL-1B secretion, AlphaLISA, 16 h; stronger effect = lower value. activity change, % at 57.5 µM. hit rate 4.7% among 360,000. AID 743279; in the data active = activity change below about -50%; inconclusive = mostly about -30% to -49%; also: % is scaled to controls: 0 for no effect and ±100 for the full control effect
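THP-1 cells pretreated 1 hr with compounds (up to 57.5 uM final), then stimulated with LPS (250 ng/mL final) plus ATP (1.25 mM final); secreted IL-1B measured by AlphaLISA after 16 hr, decreased signal indicating inhibition.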
TDP1 cell CPT – DT40-hTDP1 cell growth loss with CPT; hit rate 12% among 420,000; chicken DT40 Tdp1-/-;hTDP1 cells + 20 nM CPT, ATP luminescence, 48 h; Potency, µM (series often up to 46.2 µM), for inactives: top-dose activity change, negative = growth inhibition, actives largely listed as inhibitors; also: potency is read from the fitted curve at half-maximal effect; % is scaled to controls: 0 for no effect and ±100 for the full control effect; nearly all actives have a fitted effect of over 55% in size
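Chicken DT40 Tdp1-/- cells stably complemented with human TDP1 were seeded at 400 cells/well in medium containing 20 nM camptothecin, exposed to pin-transferred compounds, and grown at 37 °C for at least 48 hr. Viability was read as ATP luminescence.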
DT40 TDP1 no CPT – qHTS for Inhibitors of human tyrosyl-DNA phosphodiesterase 1 (TDP1): qHTS in cells in absence of CPT | DT40 Tdp1-/- hTDP1 cells, no CPT, ATP luminescence, 48 h | Potency, µM (highest dose often 46.2 µM), for the others: at the top dose activity change, negative = growth inhibition, actives largely listed as inhibitors | AID 686978, 2013 | hit rate 15% among 420,000; also: potency is read from the fitted curve at half-maximal effect; % is scaled to controls: 0 for no effect and ±100 for the full control effect; nearly all actives have a fitted effect of over 55% in size
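Seeded 400 DT40-hTDP1 cells/well (vehicle DMSO, no 20 nM CPT); pinned compounds; ≥48 hr at 37 °C; CellTiter-Glo luminescence as viability measure.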
MCF10A rereplic – DNA re-replication induction in MCF 10a cells | MCF 10A DNA re-replication, Hoechst nuclear intensity, 48 h | hit rate 2.9% among 350,000 | Potency, µM (top dose mostly 46.1 µM), for the others: top-dose activity, positive = re-replication, usual class: activators | AID 624296; also: potency is read from the fitted curve at half-maximal effect; % of control where 0% means no effect; nearly all actives have a fitted effect of over 50% in size
SW480 rereplic – induces DNA re-replication in SW480 colon adenocarcinoma cells; SW480 DNA re-replication, Hoechst DNA content imaging, 48 h; Potency, µM (doses to about 46.1 µM), without a hit: top-dose re-replication activation, most hits filed as activators; hit rate 1.8% among 340,000; AID 624297; also: potency is read from the fitted curve at half-maximal effect; % of control where 0% means no effect; nearly all actives have a fitted effect of over 55% in size
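First, 250 cells per well were seeded. Next, compound or vehicle (23 nL) was pinned in, plates sat 48 hr at 37 C. Finally Hoechst was added for 40 min before fluorescence scanning.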
* = called active by the depositor; [ ] = remark or other dose. Compounds with a hit are over-represented: about 19% of the library has one in this group of screens. Unless noted, calls follow the shape of the dose curve; as a rule, active = well fitted curve in the direction sought with a large enough effect; inconclusive = small, poorly fitted or top-dose-only effect, or another doubt; inactive = no such curve, though single readings can be large; an effect the other way counts as inactive or inconclusive.

O=C(Cc1ccc(NC(=O)C2CCN(C(=O)c3ccccc3)CC2)cc1)Nc1ccc(C(=O)N2CCOCC2)cc1 was read as IL1B secr inh -3, TDP1 cell CPT -16%, DT40 TDP1 no CPT -1%, MCF10A rereplic -5% and SW480 rereplic -1%[9.22 µM].
Screening CC(=O)c1cc(-c2ccc(F)cc2)n(CC(=O)NCc2ccc(C)cc2)c1C returned BCR signal inh 6%, TDP1 cell CPT 16µM* and DT40 TDP1 no CPT 8.2µM*.
Screening CC1CCN(CCCNC(=O)C2CCN(S(=O)(=O)N3CCC4(CC3)OCCO4)CC2)CC1 returned BCR signal inh 4%, IL1B secr inh 1, TDP1 cell CPT -3%, DT40 TDP1 no CPT 28%, MCF10A rereplic -2% and SW480 rereplic -9%.
`Cc1ccc(-c2nc(CS(=O)(=O)CC(=O)N3CCN(c4ccccc4)CC3)c(C)o2)cc1` gave TDP1 cell CPT inconclusive and DT40 TDP1 no CPT 23µM*.
For Cc1cccc(NC(=O)C(=O)NCC2CCCN2S(=O)(=O)c2cccs2)c1C (configuration not stated) the results were BCR signal inh inconclusive, IL1B secr inh -10, TDP1 cell CPT 21µM*, DT40 TDP1 no CPT inconclusive, MCF10A rereplic 15% and SW480 rereplic -2%.
For O=C(Nc1ccc(S(=O)(=O)Nc2cnc3ccccc3n2)cc1)c1ccc(Cl)c([N+](=O)[O-])c1 the results were BCR signal inh -26%, IL1B secr inh -4, TDP1 cell CPT inconclusive, DT40 TDP1 no CPT inconclusive, MCF10A rereplic inconclusive and SW480 rereplic -4%.
`CCCCNC(=O)c1nc(C2CCN(S(=O)(=O)c3cccc(C(F)(F)F)c3)CC2)oc1-c1cccc(C(F)(F)F)c1` gave IL1B secr inh 1, TDP1 cell CPT 0% and DT40 TDP1 no CPT 6%.
For O=C(Nc1cccnc1)c1ccc([N+](=O)[O-])cc1Cl the results were BCR signal inh 7%, IL1B secr inh -16, TDP1 cell CPT -15%, DT40 TDP1 no CPT 4%, MCF10A rereplic -8% and SW480 rereplic 2%.
For CCOc1ccc(N(CC(=O)Nc2ccc(OC)cc2OC)S(=O)(=O)c2c(C)[nH]c(=O)[nH]c2=O)cc1 the results were BCR signal inh 2%, IL1B secr inh -12, TDP1 cell CPT -1%, DT40 TDP1 no CPT 26%, MCF10A rereplic 6% and SW480 rereplic -2%.
For C[C@@H](NC(=O)[C@@H]1CCCN1C(=O)[C@@H]1CCCN1C(=O)c1cccc(Cl)c1)c1ccccc1 the results were IL1B secr inh 12, TDP1 cell CPT -24% and DT40 TDP1 no CPT -17%.
For O=C1c2cccc3c(N4CCCCC4)ccc(c23)C(=O)N1c1cccc(O)c1 the results were BCR signal inh -13%, IL1B secr inh -68*, TDP1 cell CPT inconclusive, DT40 TDP1 no CPT inconclusive, MCF10A rereplic 12µM* and SW480 rereplic inconclusive.
`S=c1[nH]nc(C2CCCCC2)n1/N=C/c1ccc(Br)s1` gave BCR signal inh 6%, IL1B secr inh 2, TDP1 cell CPT inconclusive, DT40 TDP1 no CPT inconclusive, MCF10A rereplic 18µM* and SW480 rereplic inconclusive.
Screening CCOC(=O)c1ccc2ncc(C(=O)OCC)c(NCc3ccco3)c2c1 returned BCR signal inh inconclusive, IL1B secr inh -4, TDP1 cell CPT 15µM*, DT40 TDP1 no CPT 23µM*, MCF10A rereplic inconclusive and SW480 rereplic -6%.
COc1cccc(-c2csc(N3CCN(CC(=O)NNC(=O)c4ccc(Cl)cc4)CC3)n2)c1 was read as BCR signal inh inconclusive, IL1B secr inh 0, TDP1 cell CPT inconclusive, DT40 TDP1 no CPT inconclusive, MCF10A rereplic 27% and SW480 rereplic 6%.
